The panel holds about 79,000 compounds, 15% with a hit somewhere; the sample as a whole holds those more often. Unmarked numbers belong to inactive results. The source made the active and inactive calls. No stated cut-off is given here; in the data, active means growth inhibition above about 70%; inactive means the rest.
Assay: NCI Yeast Anticancer Drug Screen. Data for the mlh1 rad18 strain (AID 175)
Conditions: S. cerevisiae mlh1 rad18 strain growth inhibition; at 50.0 µM; hits give high values
How it was run: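 Inhibition values reflect reduced growth of mutant yeast versus vehicle-treated controls following compound exposure; the mutations affect DNA damage repair.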

| SMILES | growth inhibition |
| --- | --- |
| CC(=O)N(C)N=Nc1ccc(C(F)(F)F)cc1 | -4.5% |
| O=c1oc2ccccc2cc1S(=O)(=O)c1ccc(Cl)cc1 | -20.4% |
| CCc1c([N+](=O)[O-])cc(C(C)(C)C)c(OC)c1[N+](=O)[O-] | -31.6% |
| O=C(NCCCCCCCCCCNC(=O)C12CC3CC(CC(C3)C1)C2)C12CC3CC(CC(C3)C1)C2 | -14.5% |
| O=C1C=CC(=NN=c2c3ccccc3oc3ccccc23)C=C1 | 0.1% |
| COCC/C=C\CN(C(C)C)C(C)C | 1.05% |
| Oc1ccc(-c2cc(-c3c(O)cc(O)cc3O)on2)cc1 | 9.35% |
| COc1ccc(-c2cc(=O)c3ccc(O)cc3o2)c(OC)c1OC | -1.75% |
| NC(=O)c1cc2ccccc2c2ccccc12 | -3.85% |
| CC(=O)Nc1ccc2c(c1)Cc1cccc(O)c1-2 | 10.1% |
| C/C(=N\NC(=S)NC(C)C)c1nc2ncccc2[nH]1 | -25.8% |
| COc1cc(C2c3cc4c(cc3[C@@H](Nc3ccc(C#N)cc3)C3COC(=O)[C@H]23)OCO4)cc(OC)c1O (stereo not given in full) | 88.3% (active) |
| CCCCCCC(C)OC(C)=O (stereo not given) | -13.8% |
| O=[N+]([O-])c1ccc(C=Nc2ccc3c(c2)Cc2ccccc2-3)cc1 | 1.25% |
| CCOC(=O)c1cnc2c(ccc3ncccc32)c1OCC | 12.1% |
| CC12CCCC3(CC(=O)C(C)(C)C3C(=O)C1)C2 (stereo not given) | 6.2% |
| NC(=S)NNC(=S)NC(=O)c1ccco1 | -18.7% |
| O=c1[nH]c(=O)n(C2OC(CO)C(O)C2O)cc1OCCCc1ccccc1 (stereo not given) | 8.75% |
| O=C(O)C(Cc1ccc2c(c1)CCC2)(Cc1ccc2c(c1)CCC2)C(=O)O | 12.1% |
| O=C(Oc1ccc(OC(=O)c2ccc([N+](=O)[O-])cc2)cc1)c1ccccc1 | 5.25% |

| SMILES | growth inhibition |
| --- | --- |
| CCCc1nnnn1C12CC3CC(CC(C3)C1)C2 | 28.1% |
| CC1CCC(C(C)C)=C(C2CCCCC2)C1 (stereo not given) | 6.65% |
| Cc1ccc2c(c1)CCCN2 | 7.55% |
| NC(=Nc1ccc([N+](=O)[O-])cc1)c1ccccc1 | 9.65% |
| O=C(O)CNC(=O)c1cccc(Cl)c1 | 14.6% |
| OCCCCCOCc1ccccc1 | 23.3% |
| Nc1ccc(C(=O)Nc2ccccn2)cc1 | -2.55% |
| c1ccc2c(c1)N=C(c1ccc3ccccc3c1)CC(c1cccc3ccccc13)S2 (stereo not given) | -3.15% |
| O=C1Cc2c(-c3ccccc3)cc(-c3ccccc3)nc2-c2ccccc2N1 | 41.2% |
| Nc1ccc(C(=O)NO)c(O)c1 | -6% |
| CC(=O)OC1c2ccccc2C(=O)C1(OC(C)=O)c1ccccc1 (stereo not given) | 43.9% |
| COc1cccc2c1[C@H]1CO[C@H]3C4C[C@H](C(=O)O)C([C@@H](C2)N13)N4C (stereo not given in full) | -2.5% |
| CC(=O)CC(=O)NC(C)(C)C | 7.7% |
| [O-][n+]1onc2c1CCC(=N\O)/C2=N/Nc1ccccc1 | 11.3% |
| CCOC(=O)NC(Nc1ccc([N+](=O)[O-])cc1)(C(F)(F)F)C(F)(F)F | 59.1% |
| CC(=O)N(C(C)=O)c1cc2c3ccccc3ccc2c2ccccc12 | 29.4% |
| C=CCOc1ccccc1C | -14.9% |
| COc1ccc(C(=O)NNC(=O)c2ccc3ccccc3c2)cc1 | -7.3% |
| CC(=O)Nc1ccc(F)cc1 | -13.1% |
| Nc1nnc2nc(C(C(=O)c3cccc(O)c3)c3nc4nnc(N)n4[nH]c3=O)c(=O)[nH]n12 | 1.05% |

Reference: PubChem BioAssay (NCI)
